# High-throughput results: PubChem, National Center for Advancing Translational Sciences (NCATS)
# nsP2pro primary – Primary qHTS for inhibitors of NSP2Pro chikungunya virus (CHIKV) | Polyprotein P1234 (Chikungunya virus (strain S27-African prototype)), Q8JUX6 | FRET peptide cleavage, nsP2pro, fluorescence 1 h | Potency, µM (top dose mostly 24.9 µM), actives largely listed as inhibitors | 1.1% of 31,000 active; calls by dose curve; also: nearly all actives have a fitted effect of over 60% in size
#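 Enzyme 150 nM, substrate 2.5 uM (both final); Tris-HCl 10 mM pH 8.0 + 0.01% Tween 20; cpd up to 25 uM, 7 pts; 15 min preinc., 1 h RT; fluorescence ex 525/em 598.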
# A number is an active result; - = inactive; ! = not confirmed by another sample; [ ] = another dose, or the depositor's remark. The full list was thinned out, with hits kept by preference.
SMILES,nsP2pro primary
O=C(Nc1nc(-c2ccccc2)cs1)c1ccncc1NS(=O)(=O)c1cccc2cccnc12,-
C=C1C(=O)O[C@@H]2CC(C)=C([C@@H](C)CCCO)[C@@H](OC(=O)C(C)C)[C@H]12,-
COc1ccc(Cc2nnc3ccc(C(=O)N4CCN(Cc5ccccc5)CC4)cn23)cc1,-
CCOC(=O)c1c(NC(=O)CCCOc2ccc(C(C)(C)C)cc2)sc2c1CCCC2,-
CC1=C[C@@H](CNS(C)(=O)=O)[C@H](C(C)C)C[C@H]1CC(=O)O,-
Cc1cccc(-c2noc(CNC(=O)c3ccco3)n2)c1,-
O=C(NCc1ccccc1)c1cnc2n1CCN(Cc1ccccc1)CC2,-
CCC1(C(=O)NCCN2CCOCC2)CCCCC(=O)N1 (stereo not given),-
O=C(NC1CCCCCC1)c1cc(-c2cc(Cl)cc(Cl)c2)c2nncn2n1,-
Cc1c(C(=O)OCC2CCCCC2)[nH]c2c1C(=O)CC(c1ccc(F)cc1)C2 (stereo not given),-
Cc1c(C(=O)OC2CCCCCC2)[nH]c2c1C(=O)CC(c1ccccc1Cl)C2 (stereo not given),-
O=C(c1nnc(COc2ccc3c(c2)OCO3)n1Cc1ccccc1)N1CCC[C@@H]1c1ccc(Br)cc1,-
CN1CCN(Cc2ccc(-c3cnc4c(OCc5ccccc5)nccn34)cc2)CC1,-
O=C(c1nc2c(o1)CCN(Cc1cccc(F)c1)CC2)N1CCOCC1,2.82µM
COc1ccc(-c2ccc3nnc(CNC(=O)c4ccoc4)n3n2)cc1,-
Cc1ccccc1CNC(=O)c1ccc2c(c1)C(O)CCCCCN2C (stereo not given),-
CC(=O)NC(C=O)C(O)C(O)[C@H](O)CO (stereo not given in full),-
CC1=C(c2ccc(Cl)cc2)S(=O)(=O)N=C1N1CCC(C(=O)NCCc2ccco2)CC1,11.2µM
CCOc1ccc(C(c2c(O)cc(C)n(CCOC)c2=O)N2CCN(c3ccccc3F)CC2)cc1 (stereo not given),12.6µM
CCCCc1nc2cc(/C=C/C(=O)NO)ccc2n1CCN(CC)CC,-
C[C@]12CCC[C@](C)(C(=O)O)C1CCC13C=C(CO)C(CCC12)C3 (stereo not given in full),-
O=C1N/C(=C\c2ccco2)C(=O)N1Cc1ccc(F)cc1,-
Cc1cccc(C(=O)Nc2ccc3ncnc(N4CCCCC4)c3c2)c1,-
O=C(N[C@H]1CO[C@H]2[C@@H]1OC[C@@H]2Nc1nccc(-c2ccco2)n1)c1ccco1,1µM
COCC(=O)N1c2nc(C(C)C)nn2C2(CCCCC2)[C@@H]2CCCC[C@@H]21,11.2µM
SMILES,nsP2pro primary
CCOC(=O)[C@H]1O[C@H]1C(=O)N[C@@H](CC(C)C)C(=O)NCCC(C)C,7.08µM
CCCOc1nccnc1NC1CCN(C(=O)c2cccnc2)CC1,-
O=C(NCc1ccncc1)c1nc2c(o1)CCN(CCCc1ccccc1)CC2,14.1µM
O=C(NCCc1nc2ccccc2n1CCOc1ccccc1[N+](=O)[O-])C1CCCCC1,-
CCC[C@@H](NC(=O)[C@@H]1[C@H]2CCC[C@@H]2CN1C(=O)[C@@H](NC(=O)[C@@H](NC(=O)c1cnccn1)C1CCCCC1)C(C)(C)C)C(=O)C(=O)NC1CC1,7.94µM
CCCCCCCCCC(=O)OC1CC[C@H]2[C@@H]3CCC4=CC(=O)CC[C@@H]4[C@H]3CC[C@]12C (stereo not given in full),-
COCC1CN(C(C)=O)CC12CCN(Cc1cccc(Cl)c1F)CC2 (stereo not given),-
CC(C)(C)C(=O)N1CCC2(CC1)C(=O)N(CC(=O)Nc1cccc(Cl)c1)CN2c1ccccc1,-
CC(=O)c1ccc2c(c1)N(CCCN1CCN(CCO)CC1)c1ccccc1S2,-
COCC1CN(Cc2ccc(F)c(F)c2)CC12CCNCC2 (stereo not given),-
C=C1C(=O)O[C@@H]2/C=C(/C)[C@@H](OC(C)=O)C/C=C(\C)C[C@@H](OC(=O)/C(=C/CO)CO)[C@@H]12,-
O=C1N=C(N2CCOCC2)CN1c1ccc(Cl)cc1,-
Oc1ccc(CCNCCCCCCNCCc2ccccc2)cc1O,-
C[C@@H]1CN(Cc2ncccn2)C[C@H]1c1nc2c(cnn2C2CCOCC2)c(=O)[nH]1,-
CC(C)(C)n1nc(-c2ccc(Cl)cc2)c2c(N)ncnc21,-
C=CCCC(CN1CCCOCC1)Oc1cc(C#N)ccn1 (stereo not given),-
NC(=O)[C@H]1CCS[C@@H]2C[C@]3(CCCN3C(=O)Cc3ccc(NC(=O)COc4ccc(Cl)cc4Cl)cc3)C(=O)N12,-
OCCN1CCN(CCCN2c3ccccc3Sc3ccc(C(F)(F)F)cc32)CC1,-
CC(C)(C)OC(=O)N1CCN(c2ccc(NCc3ccc(-c4ccc(C#N)cc4)o3)nc2)CC1,-
CC(=O)O[C@H]1C[C@@H](O)C(C)(C)C2C[C@@H](OC(C)=O)[C@]3(C)C(CC[C@@]4(C)[C@H](c5ccoc5)OC(=O)[C@H]5O[C@]543)[C@]21C (stereo not given in full),-
Cc1nn(C)c(C)c1S(=O)(=O)N1CCC2(CC1)CC(N(C)Cc1ccccc1)CCO2 (stereo not given),-
Cc1nc2c(NC3CCN(C(=O)c4cnccn4)CC3)cccn2n1,11.2µM
N#Cc1c(-c2ccc(Br)cc2)no[n+]1[O-],-
CCNC(=O)[C@@H]1CCCN1C(C)(C)C(=O)NC,-
O=C(NCc1nnc2n1C(C(=O)N1CCCC1)CC2)Nc1cccnc1 (stereo not given),-
SMILES,nsP2pro primary
COC(=O)c1c(NC(=O)CCCOc2cccc(C)c2)sc2c1CCC(C)C2 (stereo not given),-
Cn1c(CN2CCCCC2)nc2cc(NC(=O)c3ccc(Cl)cc3)ccc21,-
CC(C)c1cc(C(=O)N2CCn3nc(C(=O)Nc4ccccc4)cc3C2)n[nH]1,-
CC[C@H]1OC(=O)C[C@@H](O)[C@H](C)[C@@H](O[C@@H]2O[C@H](C)[C@@H](O)[C@H](N(C)C)[C@H]2O)[C@@H](CCN2C[C@H](C)C[C@H](C)C2)C[C@@H](C)C(=O)/C=C/C(C)=C/[C@@H]1CO[C@@H]1O[C@H](C)[C@@H](O)[C@@H](OC)[C@H]1OC,-
COc1cccc(CNc2ccc(S(=O)(=O)Nc3ccccn3)cc2)c1O,-
O=C1N/C(=C\c2ccco2)C(=O)N1Cc1ccccc1,12.6µM
CC(=O)OC1CCC2(C)C(CCC3(C)C2CC=C2C4C(C)C(C)CCC4(C)CCC23C)C1(C)C(=O)O (stereo not given),1.21µM
O=C1c2ccccc2C(=O)N1Cc1ccccc1,-
O=c1cc2c(nn1Cc1cccc(Br)c1)CCCCC2,-
CC1=C(CCC(C)CC(=O)O)[C@@]2(C)CCCC(C)(C)C2CC1=O (stereo not given in full),-
COc1ccc2nc(S(=O)Cc3ncc(C)c(OC)c3C)[nH]c2c1 (stereo not given),10µM!
COC(=O)c1c(NC(=O)CCCOc2ccc(C)cc2)sc2c1CCCC2,-
C/C=C(/C)C(=O)O[C@H]1C[C@]2(C)O[C@@H]2[C@@H](OC(C)=O)[C@@]2(C)CC[C@@](O)(C(C)C)[C@H]12,-
